Molecular target: T1, Aspartate--tRNA(Asp/Asn) ligase (Mycobacterium tuberculosis (strain ATCC 25618 / H37Rv)) (UniProt P9WFW3); note: in the data most compounds retested in dose-response had high values
T1 sequence (whole entry): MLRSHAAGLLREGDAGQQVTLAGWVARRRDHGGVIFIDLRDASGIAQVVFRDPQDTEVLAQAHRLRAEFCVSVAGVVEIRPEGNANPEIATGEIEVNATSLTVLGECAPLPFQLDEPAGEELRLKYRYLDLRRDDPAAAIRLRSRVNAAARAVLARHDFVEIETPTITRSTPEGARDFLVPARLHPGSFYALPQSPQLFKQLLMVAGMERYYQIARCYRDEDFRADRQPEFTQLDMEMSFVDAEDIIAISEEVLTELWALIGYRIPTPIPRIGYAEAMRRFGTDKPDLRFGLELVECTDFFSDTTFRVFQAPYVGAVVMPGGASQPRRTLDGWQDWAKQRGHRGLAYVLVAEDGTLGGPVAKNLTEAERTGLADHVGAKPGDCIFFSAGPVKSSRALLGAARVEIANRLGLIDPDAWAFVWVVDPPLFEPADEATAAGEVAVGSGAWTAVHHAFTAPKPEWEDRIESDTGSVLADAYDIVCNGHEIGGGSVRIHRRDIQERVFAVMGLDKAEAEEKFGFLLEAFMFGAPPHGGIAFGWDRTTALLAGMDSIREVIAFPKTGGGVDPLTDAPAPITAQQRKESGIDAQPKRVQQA
Experiment: Assay for Asp RNA synthetase-1 from Mycobacterium tuberculosis
Assay type: functional
Parameters: scale not given: direction of the effect not stated beside the values
Settings: 30 µM

| SMILES | Percent Effect |
| --- | --- |
| Cc1nc(C)n(C2CCCN(C(=O)c3cc(C(N)=O)cs3)C2)n1 (stereo not given) | -5.92% |
| Cc1cc(C)n(C2CCCN(C(=O)Cc3csc(C)n3)C2)n1 (stereo not given) | -6.85% |
| CC(=O)N1CCC(c2cc(C(F)(F)F)n3ccnc3n2)CC1 | 6.9% |
| NC[C@H]1CC[C@H](C(NC(=O)c2ccccn2)c2ccccn2)CC1 (stereo not given in full) | 1.43% |
| O=S(=O)(C1CC1)N1CCC2(CC1)CC(Oc1cccnc1)CO2 (stereo not given) | 6.21% |
| Fc1ccc(CCN2CCC(c3nnc(-c4cccnc4)o3)CC2)cc1 | 4.51% |
| O=C1CC(c2ccccc2)C2(CCN(CC3CC3)CC2)N1 (stereo not given) | -1.66% |
| CCc1noc(C)c1C(=O)N1CCCC1Cn1nc(C)cc1C (stereo not given) | 0.674% |
| CCc1noc(C)c1C(=O)N(C)Cc1ncc(C)c(OC)c1C | -1.73% |
| COCCc1noc(CN2CCCC2Cn2cc(C)cn2)n1 (stereo not given) | -2.48% |
| COc1ccsc1C(=O)N1CCCC(n2nc(C)nc2C)C1 (stereo not given) | 0.571% |
| Cc1nn(C)c(C)c1C1COCCN1C(=O)c1ccccc1 (stereo not given) | -8.71% |
| Clc1ccc(OCCN2CCN(CCn3cncn3)CC2)cc1 | -1.39% |
| Cc1nnc(NC(=O)NCc2ccc(N3CCN(C)CC3)nc2)s1 | 3.74% |
| Cc1cnc(N2C[C@H]3C[C@H](C(=O)N(C)C)[C@@H](C2)O3)nc1 | 2.79% |
| CNc1cncc(C2CCCN2C(=O)c2ccc3oc(=O)n(C)c3c2)n1 (stereo not given) | 5.14% |
| CC(NC(=O)N(C)Cc1ccsc1)c1ccc2c(c1)NC(=O)CO2 (stereo not given) | -2.41% |
| CC(C)COC(C)C(=O)NCc1ccc(N(C)C)cc1 (stereo not given) | 5.65% |
| CC(NC(=O)CCCOc1ccccc1)c1nnc2n1CCCCC2 (stereo not given) | 4.5% |
| O=S(=O)(C1CC1)N1CCO[C@H]2[C@H](OCC3CCCC3)CC[C@@H]21 | 0.291% |

| SMILES | Percent Effect |
| --- | --- |
| CCn1cc(NC(=O)NCC(C)O)cn1 (stereo not given) | -3.08% |
| Cn1ccc(C(=O)N2CCC[C@]3(C[C@@H](OCc4ccccn4)CO3)C2)n1 | -1.05% |
| Cc1noc([C@H]2C[C@H]3OCC[C@H]3N(Cc3ccc4c(c3)OCO4)C2)n1 | 2.03% |
| CCOC(=O)N1CCC(C(=O)c2cc(F)ccc2F)CC1 | 1.26% |
| Cn1cnc2c1CCN(Cc1csc(-c3ccsc3)n1)C2 | 3.77% |
| CC1CCCCN1CCNC(=O)c1ccn(-c2ccc(F)cc2)n1 (stereo not given) | 3.98% |
| Cc1ccccc1NS(=O)(=O)c1cc2c(c(C(=O)O)c1)OCCO2 | -0.815% |
| CCCc1n[nH]c(C2CN(C(=O)C3=COCCC3)CCO2)n1 (stereo not given) | -5.39% |
| CC(=O)N1CCn2c(COCc3csc(C)n3)cnc2C1C (stereo not given) | -3.29% |
| COc1ccc(OCc2nc(C(=O)N3CC(O)C3)co2)cc1 | -0.0558% |
| CCN1CCC(c2nc3ccc(NC(C)C)cn3n2)CC1 | 2.52% |
| O=C(NCc1ccccc1)c1nnc2ccc(N3CCOCC3)cc2n1 | -1.02% |
| CC(CNC(=O)Nc1cn[nH]c1)N1CCc2ccccc2C1 (stereo not given) | -0.721% |
| CCn1ccnc1CN1CCN(CCOc2cccc(C#N)c2)CC1 | -0.322% |
| c1cnc(N2CCC3(CCN(Cc4ccncc4)CC3)CC2)nc1 | -2.46% |
| CNc1cncc(C2CCCN(S(C)(=O)=O)C2)n1 (stereo not given) | 5.76% |
| Cc1nnc2n1CCN(CCS(=O)(=O)c1ccccc1)C2 | -4.37% |
| O=C(NCCNc1cnccn1)C1CCN(C(=O)N2CCCC2)CC1 | 6.24% |
| CN(C)c1cc2c(nn1)CCN(C(=O)Cc1noc3ccccc13)C2 | 0.589% |
| O=C(NCCC1CCCO1)c1ccccc1N1CCOCC1 (stereo not given) | -8.37% |

Molecular target: Shiga toxin 2 (Escherichia coli O157:H7) (UniProt P09385+P09386)
Experiment: E. coli 0.157:H7 Shiga Toxin SOP - stx2 screening assay
Assay type: functional
Parameters: scale not given: direction of the effect not stated beside the values
Settings: 30 µM

| SMILES | Percent Effect |
| --- | --- |
| Cc1nc(C)n(C2CCCN(C(=O)c3cc(C(N)=O)cs3)C2)n1 (stereo not given) | -13.1% |
| Cc1cc(C)n(C2CCCN(C(=O)Cc3csc(C)n3)C2)n1 (stereo not given) | 5.9% |
| CC(=O)N1CCC(c2cc(C(F)(F)F)n3ccnc3n2)CC1 | -9.96% |
| NC[C@H]1CC[C@H](C(NC(=O)c2ccccn2)c2ccccn2)CC1 (stereo not given in full) | 17% |
| O=S(=O)(C1CC1)N1CCC2(CC1)CC(Oc1cccnc1)CO2 (stereo not given) | -0.225% |
| Fc1ccc(CCN2CCC(c3nnc(-c4cccnc4)o3)CC2)cc1 | -76.7% |
| O=C1CC(c2ccccc2)C2(CCN(CC3CC3)CC2)N1 (stereo not given) | -14.7% |
| CCc1noc(C)c1C(=O)N1CCCC1Cn1nc(C)cc1C (stereo not given) | 27.6% |
| CCc1noc(C)c1C(=O)N(C)Cc1ncc(C)c(OC)c1C | 16.8% |
| COCCc1noc(CN2CCCC2Cn2cc(C)cn2)n1 (stereo not given) | -2.29% |
| COc1ccsc1C(=O)N1CCCC(n2nc(C)nc2C)C1 (stereo not given) | 6.02% |
| Cc1nn(C)c(C)c1C1COCCN1C(=O)c1ccccc1 (stereo not given) | -37.5% |
| Clc1ccc(OCCN2CCN(CCn3cncn3)CC2)cc1 | -23.5% |
| Cc1nnc(NC(=O)NCc2ccc(N3CCN(C)CC3)nc2)s1 | 24.2% |
| Cc1cnc(N2C[C@H]3C[C@H](C(=O)N(C)C)[C@@H](C2)O3)nc1 | -23.4% |
| CNc1cncc(C2CCCN2C(=O)c2ccc3oc(=O)n(C)c3c2)n1 (stereo not given) | 3.86% |
| CC(NC(=O)N(C)Cc1ccsc1)c1ccc2c(c1)NC(=O)CO2 (stereo not given) | 18.1% |
| CC(C)COC(C)C(=O)NCc1ccc(N(C)C)cc1 (stereo not given) | -8.68% |
| CC(NC(=O)CCCOc1ccccc1)c1nnc2n1CCCCC2 (stereo not given) | 19.8% |
| O=S(=O)(C1CC1)N1CCO[C@H]2[C@H](OCC3CCCC3)CC[C@@H]21 | 8.36% |

| SMILES | Percent Effect |
| --- | --- |
| CCn1cc(NC(=O)NCC(C)O)cn1 (stereo not given) | 3.43% |
| Cn1ccc(C(=O)N2CCC[C@]3(C[C@@H](OCc4ccccn4)CO3)C2)n1 | -3.97% |
| Cc1noc([C@H]2C[C@H]3OCC[C@H]3N(Cc3ccc4c(c3)OCO4)C2)n1 | -3.36% |
| CCOC(=O)N1CCC(C(=O)c2cc(F)ccc2F)CC1 | 36.2% |
| Cn1cnc2c1CCN(Cc1csc(-c3ccsc3)n1)C2 | -95.3% |
| CC1CCCCN1CCNC(=O)c1ccn(-c2ccc(F)cc2)n1 (stereo not given) | -12.3% |
| Cc1ccccc1NS(=O)(=O)c1cc2c(c(C(=O)O)c1)OCCO2 | 29.1% |
| CCCc1n[nH]c(C2CN(C(=O)C3=COCCC3)CCO2)n1 (stereo not given) | 19% |
| CC(=O)N1CCn2c(COCc3csc(C)n3)cnc2C1C (stereo not given) | -18.6% |
| COc1ccc(OCc2nc(C(=O)N3CC(O)C3)co2)cc1 | -45.4% |
| CCN1CCC(c2nc3ccc(NC(C)C)cn3n2)CC1 | 4.27% |
| O=C(NCc1ccccc1)c1nnc2ccc(N3CCOCC3)cc2n1 | -21.5% |
| CC(CNC(=O)Nc1cn[nH]c1)N1CCc2ccccc2C1 (stereo not given) | 21.5% |
| CCn1ccnc1CN1CCN(CCOc2cccc(C#N)c2)CC1 | -9.38% |
| c1cnc(N2CCC3(CCN(Cc4ccncc4)CC3)CC2)nc1 | 1.18% |
| CNc1cncc(C2CCCN(S(C)(=O)=O)C2)n1 (stereo not given) | 2.62% |
| Cc1nnc2n1CCN(CCS(=O)(=O)c1ccccc1)C2 | -6.96% |
| O=C(NCCNc1cnccn1)C1CCN(C(=O)N2CCCC2)CC1 | -37.5% |
| CN(C)c1cc2c(nn1)CCN(C(=O)Cc1noc3ccccc13)C2 | -8.79% |
| O=C(NCCC1CCCO1)c1ccccc1N1CCOCC1 (stereo not given) | -3.88% |

— ChEMBL document CHEMBL3988442, “University of Dundee, Small-Polar-MMV Screening Library” (2021)
